Screens (PubChem BioAssay)
PAFAH2 FP inh – inhibitors of human PAFAH2 | recombinant PAFAH2, FP-rhodamine activity probe, fluorescence polarization | inhibition, % at 3.39 µM | Q99487 | AID 492956 | actives 0.99% (n = 340,000);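 active = inhibition above the mean over all tested compounds plus 3 SD, cut at about 30% in these data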;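 also: inhibitors block probe labeling of enzyme so polarization drops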
pPAFAH FP inh – inhibitors of human plasma PAF acetylhydrolase (pPAFAH); recombinant pPAFAH, FP-rhodamine probe fluorescence polarization; Q13093; actives 1.5% (n = 330,000); inhibition, % at 3.39 µM; AID 463082;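 active = inhibition above the mean inhibition across the screen plus 3 SD, cut at about 25% in these data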;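 also: inhibitors block binding of the rhodamine activity-based probe so polarization drops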
Target sequence (Q13093 whole entry, looked up): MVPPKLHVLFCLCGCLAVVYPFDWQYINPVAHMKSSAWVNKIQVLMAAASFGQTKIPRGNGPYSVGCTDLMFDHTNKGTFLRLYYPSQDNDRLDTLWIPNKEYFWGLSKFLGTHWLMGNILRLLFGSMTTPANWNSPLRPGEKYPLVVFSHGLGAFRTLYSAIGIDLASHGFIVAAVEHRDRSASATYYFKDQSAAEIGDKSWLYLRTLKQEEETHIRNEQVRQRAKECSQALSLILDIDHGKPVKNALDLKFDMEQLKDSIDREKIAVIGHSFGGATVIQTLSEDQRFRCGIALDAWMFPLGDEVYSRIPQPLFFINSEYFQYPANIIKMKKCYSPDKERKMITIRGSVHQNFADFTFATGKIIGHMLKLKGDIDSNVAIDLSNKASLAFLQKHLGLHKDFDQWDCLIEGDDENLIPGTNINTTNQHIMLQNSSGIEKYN
PAFAH1B2 inh – blocks human PAF acetylhydrolase 1b catalytic subunit 2. P68402. recombinant PAFAH1B2, FP-rhodamine activity probe, fluorescence polarization. inhibition, % at 3.39 µM. actives 1.2% (n = 340,000). AID 492953;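 active = inhibition above the mean of all tested compounds plus 3 SD, cut at about 24% in these data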
Target sequence (P68402 whole entry, looked up): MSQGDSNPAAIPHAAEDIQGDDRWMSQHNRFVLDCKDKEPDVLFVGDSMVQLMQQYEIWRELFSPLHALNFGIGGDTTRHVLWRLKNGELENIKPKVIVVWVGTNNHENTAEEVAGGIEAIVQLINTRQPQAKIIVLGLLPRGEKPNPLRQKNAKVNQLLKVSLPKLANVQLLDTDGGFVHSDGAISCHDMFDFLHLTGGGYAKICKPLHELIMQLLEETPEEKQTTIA
PKA-R2B act – activates the human PKA-R2B holoenzyme complex. P22694+P31323. activation, % at 11.4 µM. PKA-R2B holoenzyme dissociation, Cy5-IP20 fluorescence polarization; R2B truncated from residue 108, S112A mutant; 0% DMSO only, 100% 113 µM cGMP. actives 0.079% (n = 340,000);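 active = activation above a cutoff set at the mean over all compounds plus 3 SD, cut at about 18% in these data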;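 also: higher means more holoenzyme dissociation and a rise in polarization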
PKA-R1A act – activators of PKA-R1A complex | PKA-R1A dissociation, Cy5-IP20 fluorescence polarization; scaled: DMSO 0%, 113 µM cGMP 100% | activation, % at 11.4 µM | actives 0.083% (n = 340,000) | AID 504707;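 active = percent activation above the mean of all tested compounds plus 3 SD, cut at about 19% in these data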;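 also: higher means more PKAc released from R1A so a rise in polarization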
PAFAH1B3 FP inh – inhibitors of human PAFAH1B3; inhibition, % at 3.39 µM; actives 0.28% (n = 340,000); Q15102; recombinant PAFAH1B3, FP-rhodamine probe, fluorescence polarization; AID 492972;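 active = inhibition above the screen-wide average of all tested compounds plus 3 SD, cut at about 25% in these data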
Large screens that a line does not name were inactive. In the library only some 2.6% were active in any assay of this set; here they are far more common.

Cc1ccc(C2CC(=O)NC(SCc3ccccc3)=C2C#N)cc1 (stereo not drawn)	pPAFAH FP inh 30
Brc1ccc(-c2noc(CCc3ccccc3)n2)o1	PAFAH1B2 inh 28.4
N#CC1=C(SCc2ccccc2)NC(=O)CC1c1ccc(O)cc1 (stereo not drawn)	pPAFAH FP inh 26
C=CCC(CC=C)(NC(=O)c1ccccc1C)c1ccccc1	PAFAH1B2 inh 25
CC1CCCCC1NC(=O)COC(=O)c1c2c(nc3ccccc13)/C(=C/c1ccco1)CC2 (stereo not drawn)	pPAFAH FP inh 31
O=C(COC(=O)/C=C/c1ccc(Cl)cc1Cl)NCC1CCCO1 (stereo not drawn)	pPAFAH FP inh 27
Cc1nnc(-c2cccc(Br)c2)c2cn(-c3ccccc3)nc12	pPAFAH FP inh 25
CC(C)Cn1c(C23CC4CC(CC(C4)C2)C3)n[nH]c1=S	PAFAH1B2 inh 28
O=C(NCC(O)c1ccccc1)Nc1cccs1 (stereo not drawn)	none
Cc1ccc(C)c(NC(=O)CN(C)C(=O)c2ccc3[nH]c4c(c3c2)CC(C)CC4)c1 (stereo not drawn)	PAFAH1B2 inh 40
Cc1cc(NC(=O)COC(=O)CSCc2ccc(Cl)c(Cl)c2)no1	pPAFAH FP inh 31
O=c1[nH]c2ccc(S(=O)(=O)Nc3ccc(Cl)cc3)cc2o1	PAFAH1B2 inh 54.3 (no result: pPAFAH FP inh)
O=C(COC(=O)Cc1ccc(Br)cc1)Nc1ccc(Cl)cn1	pPAFAH FP inh 25.5
Cc1nn(-c2ccccc2)c(=O)c2ccccc12	none
Cc1ccc(SCC(=O)OCC(=O)Nc2ccc3[nH]c(=O)[nH]c3c2)cc1C	none
CC(=O)Nc1ccc(N2CCN(C(=O)c3cccs3)CC2)cc1	none
COc1ccccc1OCCC(=O)OCC(=O)Nc1ncc(Cl)cc1Cl	pPAFAH FP inh 26
Cc1ccc(SCC(=O)NCC2CCCO2)cc1 (stereo not drawn)	PAFAH1B2 inh 25
COCCCNC1=C(C#N)C(=O)NC2(CCCC2)S1	none (no result: PAFAH2 FP inh, pPAFAH FP inh, PAFAH1B2 inh, PAFAH1B3 FP inh)
COc1ccc(C(=O)NC(=S)NNC(=O)c2ccco2)cc1	none
CC(Sc1nc(N)cc(N)n1)C(=O)Nc1ccc(N2CCOCC2)cc1 (stereo not drawn)	none
COc1cc(CC(=O)O)ccc1O	pPAFAH FP inh 34
Cc1ccc(-c2nc3ccsc3c(=O)o2)cc1	PAFAH2 FP inh 66
COc1ccccc1CNC(=O)COc1cc2c(c3oc(=O)cc(C)c13)CCC(C)(C)O2	PAFAH1B2 inh 27
COc1cc(/C=C/C(=O)OCC(=O)NC(=O)NC(C)C)cc(OC)c1OC	none
COC(=O)c1ccc(CC(=O)c2c(C)cc(O)cc2O)o1	pPAFAH FP inh 34
Cc1noc(C)c1NC(=O)N(C)C[C@H]1OCCCC[C@@H](C)Oc2ccc(NS(=O)(=O)c3ccccc3)cc2C(=O)N([C@H](C)CO)C[C@@H]1C	none (no result: PAFAH2 FP inh, pPAFAH FP inh, PAFAH1B2 inh, PAFAH1B3 FP inh)
C=CCOc1c(Br)cc(/C=N/Nc2ccc(C(=O)O)cc2)cc1OCC	pPAFAH FP inh 29.6
CCOC(=O)c1cc(C#N)c(SCC(=O)O)[nH]c1=O	pPAFAH FP inh 31.8, PAFAH1B3 FP inh 31.4
Cc1ccc(S(=O)(=O)Nc2ccc(Cl)cc2C(=O)c2ccc(F)cc2)cc1	PAFAH1B2 inh 43.5
O=C(COC(=O)c1ccc(Cl)c([N+](=O)[O-])c1)NC1CCCC1	none
CCCCCNC(=O)C(C)Sc1ccc(Cl)cc1 (stereo not drawn)	PAFAH1B2 inh 30
O=[N+]([O-])c1cc(C(F)(F)F)ccc1Sc1nccn1Cc1ccccc1	PAFAH1B2 inh 70
Cc1cccc(N2CSC3=C(C#N)C(c4ccc(C)o4)CC(=O)N3C2)c1 (stereo not drawn)	pPAFAH FP inh 47.2 (no result: PAFAH2 FP inh, PAFAH1B2 inh, PKA-R2B act, PKA-R1A act, PAFAH1B3 FP inh)
COc1cc(NC(=O)c2cc3ccccc3cc2O)c(OC)cc1Cl	none
COc1ccc(OC)c(CCNC(=O)c2ccc3c(=O)[nH]c4c(C(=O)NC(C)C)sc(=S)n4c3c2)c1	PAFAH2 FP inh 60, PAFAH1B2 inh 24
Cc1sc(NC(=O)C2=COCCO2)c(C(N)=O)c1C	none
COc1ccc(-n2c(SCC(=O)NCC3CCCO3)nc3ccccc32)cc1 (stereo not drawn)	pPAFAH FP inh 26
Cc1ccc(C(=O)CN2C(=O)NC3(CCc4ccccc43)C2=O)s1 (stereo not drawn)	none
CC(Oc1ccc(Br)cc1)C(=O)Nc1nnc(C2CC2)s1 (stereo not drawn)	PAFAH1B2 inh 25.9
CC1C(=O)N2CCCc3cc(S(=O)(=O)N4CCC(C(N)=O)CC4)cc1c32 (stereo not drawn)	none
NC(=O)c1ccc(NC(=O)CN2C(=O)NC3(CCCCCCC3)C2=O)cc1	pPAFAH FP inh 26
COc1cc(O)c2c(c1)OC(c1ccc(O)cc1)CC2=O (stereo not drawn)	none
Cc1c([N+](=O)[O-])oc2c1C(=O)NCCC2	none (no result: PAFAH2 FP inh, pPAFAH FP inh, PAFAH1B2 inh, PAFAH1B3 FP inh)
Cc1ccc(S(=O)(=O)NC(=O)Nc2ccc(N(C)C)cc2)cc1	pPAFAH FP inh 25.1
Cc1ccc(CNS(=O)(=O)c2ccc3c(c2)OCCO3)cc1	PAFAH1B2 inh 27
O=c1nc(Nc2ccc([N+](=O)[O-])cc2)[nH]c(=O)[nH]1	none
COc1ccc(CCNC(=O)COC(=O)C2COc3ccccc3O2)cc1 (stereo not drawn)	none
CC(=O)Nc1ccc(NC(=O)CSc2nnc(-c3ccco3)o2)cc1	none
Cc1ccc(O)c(N=CC2=C(O)c3ccccc3C2=O)c1	pPAFAH FP inh 30
Cc1cc(-c2nnc(SCC(=O)Nc3nc(-c4ccccc4)cs3)o2)no1	pPAFAH FP inh 30
CCN(CC(=O)N1CCCC1)S(=O)(=O)c1ccccc1	none (no result: pPAFAH FP inh)
Cc1nc2c(C(=O)NCCC(C)C)c[nH]n2c(=O)c1Cl	none
CC1(c2cccc(Br)c2)NC(=O)N(CC(=O)c2ccc3c(c2)OCO3)C1=O (stereo not drawn)	none (no result: PAFAH2 FP inh, pPAFAH FP inh, PAFAH1B2 inh, PAFAH1B3 FP inh)
COc1ccc(-c2cc(C(F)F)n3ncc(C(=O)N4CCc5ccccc54)c3n2)cc1	none
CC(C)NC(=O)c1sc(=S)n2c1[nH]c(=O)c1ccc(C(=O)NCCc3ccc(Cl)cc3)cc12	none
O=C(Cc1c(F)cccc1Cl)NCc1cccnc1	none
Cc1cccc(-n2ccc(=O)c(C(=O)Nc3ccc(S(=O)(=O)Nc4nccs4)cc3)n2)c1	none
CCC(C)[C@H](NS(=O)(=O)c1ccc(C)cc1)C(=O)N1CCC(C(=O)N[C@H](C(=O)O)c2ccccc2)CC1 (stereo partly drawn)	none
Cc1csc(SCC(=O)NCCc2ccc(Cl)cc2)n1	PAFAH1B2 inh 32
CC(C)NC(=O)N(C)C[C@H]1Oc2ccc(NC(=O)Cc3ccccc3)cc2C(=O)N([C@H](C)CO)C[C@@H]1C	none
CC1(C)CC2CC(C)(CN2C(=O)CN2C(=O)c3ccccc3C2=O)C1 (stereo not drawn)	PAFAH1B2 inh 24.2
O=C(NCCN1CCOCC1)c1cc2ccccc2[nH]1	none
